Measured values from PubChem BioAssay AID588342 (National Center for Advancing Translational Sciences (NCATS), 2011).
Screen size: about 360,000 compounds; about 25,000 (6.9%) were called active. Roughly 9% stayed inconclusive and do not appear here. The list comes from a sample in which actives are over-represented; it also holds similar structures and randomly drawn compounds. Values without a mark were called inactive. Calls come from the whole dose curve; as a rule, active = well fitted inhibition curve with a large enough effect; inconclusive = small, poorly fitted or top-dose-only effect; inactive = flat fitted curve, though single readings scatter.

The compounds below were run against Luciferin 4-monooxygenase (Photinus pyralis) (UniProt P08659) (assay: qHTS profiling assay for firefly luciferase inhibitor/activator using purifed enzyme and Km concentrations of substrates (counterscreen for miR-21 project)). Details: purified FLuc, luminescence inhibition; series mostly up to 57.5 µM; activity change, negative = inhibition: at the top concentration.
How it was run: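 Purified P. pyralis luciferase, 10 nM final, with Km-level 10 uM D-luciferin and 10 uM ATP in 50 mM Tris acetate pH 7.5, 10 mM Mg acetate, 0.01% Tween-20, 0.05% BSA; 6-point qHTS titration about 60 µM downward; luminescence read.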
Note: nearly all actives have a fitted effect of over 55% in size.
Potency is the fitted concentration of half-maximal effect.
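Throughout, for activity change, negative = inhibition: plate controls were vehicle for no effect and reference inhibitor for full effect.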

Luciferin 4-monooxygenase (Photinus pyralis), sequence (P08659 whole entry, looked up): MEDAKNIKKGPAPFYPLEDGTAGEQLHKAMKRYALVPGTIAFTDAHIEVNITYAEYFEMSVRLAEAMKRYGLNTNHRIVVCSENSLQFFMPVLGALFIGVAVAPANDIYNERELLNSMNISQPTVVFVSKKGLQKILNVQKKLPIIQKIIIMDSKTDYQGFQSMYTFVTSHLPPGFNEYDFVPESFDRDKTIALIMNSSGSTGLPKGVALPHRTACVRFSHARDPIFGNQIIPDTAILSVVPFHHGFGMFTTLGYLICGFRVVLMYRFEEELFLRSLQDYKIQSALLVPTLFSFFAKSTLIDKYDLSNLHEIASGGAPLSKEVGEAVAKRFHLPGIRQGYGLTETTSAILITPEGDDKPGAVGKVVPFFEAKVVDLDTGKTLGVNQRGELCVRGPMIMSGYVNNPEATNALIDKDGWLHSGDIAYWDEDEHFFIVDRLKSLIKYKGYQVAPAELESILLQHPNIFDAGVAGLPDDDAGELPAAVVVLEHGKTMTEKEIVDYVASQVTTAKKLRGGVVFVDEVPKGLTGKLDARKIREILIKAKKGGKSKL

| Structure (SMILES) | activity change, negative = inhibition | Potency |
| --- | --- | --- |
| CCc1ccc(Sc2cc(C(=O)NCCCOC(C)C)c3ccccc3n2)cc1 | -16.5% | – |
| COc1ccc(CNC(=O)CNC(=O)c2sc3ccccc3c2Cl)cc1OC | -0.179% | – |
| COc1ccc(OC(C)C(=O)NCCc2nc3ccccc3[nH]2)cc1 (stereo not drawn) | -0.594% | – |
| C=CCN(C(=O)Nc1ccc2c(c1)nc(C)n2C)c1ccccc1 | – | 15.1 µM (active) |
| COc1cccc(CNC(=O)CSc2c3c(nc4cc(Cl)ccc24)CCCC3)c1 | -4.18% | – |
| CC(Sc1nnc(-c2cccs2)n1C1CC1)C(=O)NCC1CCCO1 (stereo not drawn) | 4.14% | – |
| COc1ccc(-c2onc(C)c2C)cc1S(=O)(=O)NCc1cccs1 | 2.14% | – |
| Cc1cccc(NC(=O)CSc2nc3c(c(=O)[nH]2)CCC3)c1C | 1.5% | – |
| O=C(NNC(=O)c1cc2c(s1)CCCC2)c1ccccc1 | – | 26.9 µM (active) |
| COc1cccc(NC(=O)CN(C)C(=O)CSC(=S)N2CCCC2)c1 | 2.27% | – |
| Cc1cccc(N=Nc2c(C)[nH]n(-c3ccccc3)c2=O)c1 | – | 19 µM (active) |
| O=C(Oc1cccc(NC2=NS(=O)(=O)c3ccccc32)c1)c1ccncc1 | – | 26.9 µM (active) |
| CC(C)(C)c1ccc(C(=O)N2CCC(C(=O)N3CCCCC3)CC2)cc1 | 1.12% | – |
| O=C1Cc2cc(S(=O)(=O)Nc3cccc(F)c3)ccc2N1 | 4.22% | – |
| CC(C)(C)c1ccc(C(=O)NCCC(=O)NCc2ccco2)cc1 | -13.9% | – |
| Cc1ccccc1Nc1scc(-c2ccc(Br)cc2)[n+]1-c1ccccc1C | -1.41% | – |
| COc1ccccc1NC(=O)Cn1cnc2ccc(S(=O)(=O)N3CCC(C)CC3)cc2c1=O | -1.78% | – |
| Cc1nc2sc(C)c(C)n2c(=O)c1S(=O)(=O)NCCc1ccc(Cl)cc1 | -6.21% | – |
| Cc1ccc(-n2c(C)cc(C(=O)CN3C(=O)C(=O)N(C4CCCC4)C3=O)c2C)cc1 | -14.7% | – |
| C=CCC(NCc1ccco1)c1ccc(OC)cc1 (stereo not drawn) | -1.1% | – |
| CCOc1cc(/C=C2\SC(N3CCCC(C)C3)=NC2=O)ccc1O (stereo not drawn) | – | 9.53 µM (active) |
| Cc1c(NS(=O)(=O)c2cc(C(=O)NCCc3ccc(F)cc3)cc(Cl)c2Cl)c(=O)n(-c2ccccc2)n1C | 0.627% | – |
| Cc1ccc(-c2nn(-c3ccccc3)cc2/C=N/NC(=O)c2ccc3c(c2)OCO3)cc1 | – | 4.26 µM (active) |
| CSC1=N/C(=C\C=C\c2cccs2)C(=O)S1 | – | 16.9 µM (active) |
| CCOC(=O)CSc1nnc(NC(=O)c2cccc(S(=O)(=O)N3CCCCC3)c2)s1 | -2.28% | – |
| CCOc1ccc(/C=N\NC(=O)c2c(C)nc3cc(C)ccn23)cc1 | -1.47% | – |
| Fc1ccc(-c2nc(Nc3cccc(Cl)c3)nc3c2COc2ccccc2-3)cc1 | -14.4% | – |
| O=C(NCc1cccnc1)c1nc(-c2cccs2)no1 | 3.45% | – |
